Laboratory results: PubChem BioAssay (Tox21)
“And” between values parts separate entries of the source, which are not always exact repeats. Identical values can stand only once. Inconclusive results are not listed. Entries that show only a call come without a potency. A structure can be active in one record and inactive in another. The source made the active and inactive calls. Unless noted, the call rests on the fitted dose curve; in most records, active means well fitted curve in the direction sought with a large enough effect in the repeat runs; inconclusive means weak or mixed curves; inactive means no such curve, though single readings can be large; an effect the other way counts as inactive or inconclusive.

Columns and labels:
[1] = qHTS assay to identify small molecule antagonists of the glucocorticoid receptor (GR) signaling pathway - cell viability counter screen (AID 720693); further: nearly all actives have a fitted effect of over 55% in size
[2] = qHTS assay for identifying genotoxic compounds that show differential cytotoxicity against isogenic chicken DT40 cell lines with known DNA damage response pathways - wild type cell line (AID 743012); further: nearly all actives have a fitted effect of over 60% in size; further: potency means the concentration at half of the fitted maximal effect
How it was run: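 300 wt DT40 cells/well; cpd (DMSO) pintool-transferred after ~0.5 h at 37 C/5% CO2; 40 h incubation; CellTiter-Glo added, 30 min RT; luminescence read.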

[3] = qHTS assay for identifying genotoxic compounds that show differential cytotoxicity against isogenic chicken DT40 cell lines with known DNA damage response pathways - Rev3 mutant cell line (AID 743014); further: nearly all actives have a fitted effect of over 55% in size; further: potency means the concentration at half of the fitted maximal effect
[4] = qHTS assay for identifying genotoxic compounds that show differential cytotoxicity against isogenic chicken DT40 cell lines with known DNA damage response pathways - Rad54/Ku70 mutant cell line (AID 743015); further: nearly all actives have a fitted effect of over 60% in size; further: potency means the concentration at half of the fitted maximal effect
[5] = qHTS assay to identify small molecule antagonists of the androgen receptor (AR) signaling pathway - cell viability counter screen (AID 743033; further: nearly all actives have a fitted effect of over 45% in size)
[6] = target: Androgen receptor (Homo sapiens) (UniProt P10275); assay: qHTS assay to identify small molecule antagonists of the androgen receptor (AR) signaling pathway (AID 743035; active means well fitted inhibition curve with a large enough effect in the signal ratio in the repeat runs, not every such curve was filed as active; the % refers to the signal ratio; further: potency means the concentration at half of the fitted maximal effect)
Sequence of Androgen receptor (Homo sapiens) (P10275 whole entry, looked up): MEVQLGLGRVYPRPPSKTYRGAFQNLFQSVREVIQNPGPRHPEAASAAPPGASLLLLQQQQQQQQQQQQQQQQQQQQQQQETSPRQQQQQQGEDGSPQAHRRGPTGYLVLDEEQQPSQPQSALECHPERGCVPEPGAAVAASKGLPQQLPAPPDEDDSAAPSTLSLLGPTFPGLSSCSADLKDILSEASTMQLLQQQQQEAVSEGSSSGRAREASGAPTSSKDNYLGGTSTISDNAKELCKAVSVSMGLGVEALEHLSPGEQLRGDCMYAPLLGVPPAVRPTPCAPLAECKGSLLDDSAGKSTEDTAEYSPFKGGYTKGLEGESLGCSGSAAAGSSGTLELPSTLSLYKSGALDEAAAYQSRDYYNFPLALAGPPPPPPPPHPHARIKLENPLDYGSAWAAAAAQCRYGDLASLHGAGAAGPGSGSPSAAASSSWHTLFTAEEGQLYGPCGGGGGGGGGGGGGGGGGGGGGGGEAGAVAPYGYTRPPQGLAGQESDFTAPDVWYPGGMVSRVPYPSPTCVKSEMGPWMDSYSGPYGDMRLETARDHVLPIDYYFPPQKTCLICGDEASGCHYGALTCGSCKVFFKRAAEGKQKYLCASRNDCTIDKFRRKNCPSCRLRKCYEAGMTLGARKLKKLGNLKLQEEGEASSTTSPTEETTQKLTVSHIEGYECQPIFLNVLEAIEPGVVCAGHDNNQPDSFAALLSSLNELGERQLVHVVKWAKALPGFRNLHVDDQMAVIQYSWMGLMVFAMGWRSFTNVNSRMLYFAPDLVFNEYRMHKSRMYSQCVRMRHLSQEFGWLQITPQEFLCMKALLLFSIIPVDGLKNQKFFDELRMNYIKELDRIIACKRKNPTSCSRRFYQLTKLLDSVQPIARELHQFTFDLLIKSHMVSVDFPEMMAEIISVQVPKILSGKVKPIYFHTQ
How it was run: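 In this cell-based reporter screen, compounds were tested in concentration series against R1881-activated HEK293 cells expressing beta-lactamase under UAS control; after 16 h at 37C, FRET substrate was added and fluorescence read 2 h later.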

[7] = target: Androgen receptor (Homo sapiens) (UniProt P10275); assay: qHTS assay to identify small molecule agonists of the androgen receptor (AR) signaling pathway using the MDA cell line (AID 743040; further: nearly all actives have a fitted effect of over 20% in size)
How it was run: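 Luciferase read-out, ONE-Glo, 30 min RT. Cells: MDA-kb2 AR-luc, MMTV promoter with AR and GR response elements. Compound exposure 16 h, 37C, 0% CO2, after 5 h pre-incubation. qHTS agonist mode.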

[8] = qHTS assay to identify small molecule antagonists of the androgen receptor (AR) signaling pathway using the MDA cell line - cell viability counter screen (AID 743041; further: nearly all actives have a fitted effect of over 45% in size)
How it was run: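 Cytotoxicity counter screen: MDA-kb2 AR-luc cells, compound + R1881, 16 h, 37C, 0% CO2; CellTiter-Fluor added at 15.5 h, fluorescence read after 30 min.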

[9] = target: Androgen receptor (Homo sapiens) (UniProt P10275); assay: qHTS assay to identify small molecule antagonists of the androgen receptor (AR) signaling pathway using the MDA cell line (AID 743042; further: nearly all actives have a fitted effect of over 55% in size; further: potency means the concentration at half of the fitted maximal effect)
How it was run: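 MDA-kb2 breast carcinoma cells carrying MMTV-luciferase (AR/GR responsive) were co-treated with compounds and the agonist R1881 for 16 h at 37C. Inhibition read as ONE-Glo luminescence; CellTiter-Fluor fluorescence measured in parallel for cytotoxicity.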

[10] = target: Androgen receptor (Homo sapiens) (UniProt P10275); assay: qHTS assay to identify small molecule agonists of the androgen receptor (AR) signaling pathway (AID 743036; active means well fitted activation curve with a large enough effect in the signal ratio in the repeat runs, with a control signal flat, not every such curve was filed as active; the % refers to the signal ratio)
How it was run: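 HEK293 cells stably carrying a UAS-driven beta-lactamase reporter (GeneBLAzer AR-UAS-bla-GripTite) were plated at 2,000 cells/well, rested 4 h at 37C, then exposed to compounds in DMSO for 16 h. LiveBLAzer B/G FRET substrate was added for 2 h at room temperature; fluorescence read.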

SMILES | outcome [1] | Potency [2] | Potency [3] | Potency [4] | Potency [5] | Potency [6] | outcome [7] | Potency [8] | Potency [9] | outcome [10]
CC(C)(C)NC(N)=O | inactive | inactive | inactive | inactive | inactive | inactive | inactive | inactive | inactive | 
O=C(Nc1ccc(Cl)c(Cl)c1)C1CC1 | inactive | 29.8 µM (active) | 26.6 µM (active) | 29.8 µM (active) | inactive | 19 µM (active) | inactive | inactive | 29.8 µM (active) | inactive
O=C(OCC(COC(=O)c1cccnc1)(COC(=O)c1cccnc1)COC(=O)c1cccnc1)c1cccnc1 | inactive | inactive | inactive | inactive | inactive | inactive | inactive | inactive | inactive | inactive
CC(=O)OC(C)OC(=O)C(C)c1ccc(-c2ccccc2)c(F)c1 (stereo unspecified) | inactive | inactive | inactive | inactive | inactive | inactive | inactive | inactive | inactive | inactive
C=CCCCCCCCCCCCC | inactive | inactive | inactive | inactive | inactive | inactive | inactive | inactive | inactive | 
Cc1ccc(C=O)cc1C | inactive | inactive | inactive | inactive | inactive |  |  |  |  | 
O=C(O)c1cc(Cl)cc([N+](=O)[O-])c1Cl | inactive | inactive | inactive | inactive | inactive | inactive | inactive | inactive | inactive | inactive
CC(C)=O | inactive | inactive | inactive | inactive | inactive | inactive | inactive | inactive | inactive | inactive
CCOC(=O)c1ncn2c1CN(C)C(=O)c1cc(F)ccc1-2 | inactive | inactive | inactive | inactive | inactive | inactive | inactive | inactive | inactive | inactive
O=C(O)CCSSCCC(=O)O | inactive | inactive | inactive | inactive | inactive | inactive | inactive | inactive | inactive | inactive
N[C@@H](COP(=O)(O)O)C(=O)O | inactive | inactive | inactive | inactive | inactive |  |  |  |  | 
COc1cc(NS(=O)(=O)c2ccc(N)cc2)nc(OC)n1 | inactive | inactive | inactive | inactive | inactive | inactive | inactive | inactive | inactive | inactive
Nc1ccc2cc(S(=O)(=O)O)cc(O)c2c1 | inactive | inactive | inactive | inactive | inactive | inactive | inactive | inactive | inactive | inactive
Nc1ccc(S(=O)(=O)Nc2ccc(Cl)nn2)cc1 | inactive | inactive | inactive | inactive | inactive | inactive | inactive | inactive | inactive | inactive
CC1(CO)CN(c2ccccc2)NC1=O (stereo unspecified) | inactive | inactive | inactive | inactive | inactive | inactive | inactive | inactive | inactive | 
CCC(CC)CO | inactive | inactive | inactive | inactive | inactive | inactive | inactive | inactive | inactive | 
Cc1cccc(C)c1NC(=O)c1ccccc1C(=O)O | inactive | inactive | inactive | inactive | inactive | inactive | inactive | inactive | inactive | inactive
CC(C)c1ccc2cc(C(C)C)ccc2c1 | inactive | inactive | inactive | inactive | inactive | inactive | inactive | inactive | inactive | inactive
COCCOCCOCCOCCO | inactive | inactive | inactive | inactive | inactive | inactive | inactive | inactive | inactive | inactive
CC(C)NCC(O)COc1ccc(COCCOC(C)C)cc1 (stereo unspecified) | inactive | inactive | inactive | inactive and 26.6 µM (active) | inactive | inactive | inactive | inactive | inactive | inactive
O=C(CCN1CCN(CCO)CC1)N1c2ccccc2Sc2ccc(C(F)(F)F)cc21 | inactive | 26.6 µM (active) | 29.8 µM (active) | 29.8 µM (active) | inactive | inactive | inactive | inactive | inactive | inactive
COc1ccc2c(c1)C(=O)N(CCc1ccc(S(=O)(=O)NC(=O)NC3CCCCC3)cc1)C(=O)C2(C)C | inactive | inactive | inactive | inactive | inactive | inactive | inactive | inactive | inactive | inactive
CC(C(=O)O)c1ccc2c(c1)CC(=O)c1ccccc1S2 (stereo unspecified) | inactive | inactive | inactive | inactive | inactive | inactive | inactive | inactive | inactive | 
Oc1cn2c(n1)Nc1ccc(Cl)c(Cl)c1C2 | inactive | inactive | inactive | inactive | inactive | inactive | inactive | inactive | inactive | inactive
CCCCCCOc1ccccc1C(N)=O | inactive | 23.7 µM (active) | 21.1 µM (active) | 21.1 µM (active) |  |  |  |  |  | 

SMILES | outcome [1] | Potency [2] | Potency [3] | Potency [4] | Potency [5] | Potency [6] | outcome [7] | Potency [8] | Potency [9] | outcome [10]
C=C(C)C1CCC(C)(O)CC1 (stereo unspecified) | inactive | inactive | inactive | inactive | inactive | inactive | inactive | inactive | inactive | inactive
O=C(OCc1ccccc1)C(=O)OCc1ccccc1 | inactive | inactive | inactive | inactive | inactive | inactive | inactive | inactive | inactive | inactive
CCCCCCCCCC(C)=O | inactive | inactive | inactive | inactive | inactive | inactive | inactive | inactive | inactive | inactive
OCCN(CCO)c1cccc(Cl)c1 | inactive | inactive | inactive | inactive | inactive | inactive | inactive | inactive | inactive | inactive
CC(S)C(=O)NCC(=O)O (stereo unspecified) | inactive | inactive | inactive | inactive | inactive | inactive | inactive | inactive | inactive | inactive
CC/C=C\CC1=C(C)CCC1=O | inactive | inactive | inactive | inactive | inactive |  | inactive | inactive |  | inactive
CCN(C)C(=O)Oc1cccc([C@H](C)N(C)C)c1 | inactive | inactive | inactive | inactive | inactive | inactive | inactive | inactive | inactive | inactive
O=C(O)C(=O)Cc1ccccc1 | inactive | inactive | inactive | inactive | inactive | inactive | inactive | inactive | inactive | inactive
CC(C)NCC(O)COc1cccc2[nH]ccc12 (stereo unspecified) | inactive | inactive | inactive | inactive | inactive | inactive | inactive | inactive | inactive | inactive
CC(=O)c1sc(C)nc1C | inactive | inactive | inactive | inactive | inactive |  |  | inactive |  | 
O=C(OCC1(COC(=O)c2cccnc2)CCCC(COC(=O)c2cccnc2)(COC(=O)c2cccnc2)C1O)c1cccnc1 | inactive | inactive | inactive | inactive | inactive |  |  | inactive |  | 
NS(=O)(=O)c1ccc(NC(=O)CCC(=O)O)cc1 | inactive | inactive | inactive | inactive | inactive |  |  | inactive |  | 
O=C1CCCC(=O)O1 | inactive | inactive | inactive | inactive | inactive |  |  | inactive |  | 
C=Cc1ccccn1 | inactive | inactive | inactive | inactive | inactive |  |  | inactive |  | 
CC(C)(C)OC(=O)c1ccc(O)cc1 | inactive | inactive | inactive | inactive | inactive |  | inactive | inactive | inactive | 
CCNC(=O)C1CC(C)CCC1C(C)C (stereo unspecified) | inactive | inactive | inactive | inactive | inactive |  |  | inactive |  | 
CN(C)c1ccc(C=O)cc1 | inactive | inactive | inactive | inactive | inactive |  |  | inactive |  | 
O=C(NCCc1c[nH]c2ccccc12)c1cccnc1 | inactive | inactive | inactive | inactive | inactive |  | inactive | inactive | inactive | inactive
CCCOC(OCCC)OCCC | inactive | inactive | inactive | inactive | inactive |  |  | inactive |  | 
Cc1cc2cc3c(C)cc(=O)oc3c(C)c2o1 | inactive | inactive | inactive | inactive | inactive |  |  | inactive |  | 
CCCC(=O)C(C)=O | inactive | inactive | inactive | inactive | inactive |  |  | inactive |  | 
C[C@@H](Oc1ccc(CNC(=O)c2cccnc2Oc2ccc3c(c2)OCO3)c(F)c1)C(=O)O | inactive | inactive | inactive | inactive | inactive |  |  | inactive |  | 
COc1ccc(OC)c(Cl)c1 | inactive | inactive | inactive | inactive | inactive |  | inactive | inactive | inactive | inactive
CCOCCOCCOCC | inactive | inactive | inactive | inactive | inactive |  |  | inactive |  | 
C=CC(OCC)OCC | inactive | inactive | inactive | inactive | inactive |  |  | inactive |  | 
